# Assay results from the supplement of paper PMC6555819.
# Test system: VDR:RXRa (NR concentration 270 nM, RXRa partner concentration 90 nM)
# Experiment: PBM binding z-score (relative to random genomic background probes); higher = stronger binding; sequences stand for … in GC…GCGATTGACAGCGTAGAATGAAGG
# Procedure: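 Protein-binding microarray (Agilent 4x180K custom design, double-stranded 60-nt probes: 5' GC cap, 34-nt variable region, 24-nt constant primer region; full probe sequence given). Purified or IVT nuclear receptor:RXRα heterodimers (3:1 NR:RXRα, mostly 270:90 nM) or homodimers were incubated for 1 h in PBS with 2% milk and no ligand, then detected with Alexa488 antibodies. Fluorescence from o1-orientation probes (~5 replicates averaged) was converted to z-scores against 500 random hg19 background probes. Variable regions are seed direct-repeat (DR0–DR5) sites, all their single-nucleotide variants and half-site ablations.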
row,Sequence,PBM binding z-score
1,CCTACTGGACCAAGGTCATTGATCAGTCAAAGCA,3.44
2,CCTTAAGGGTCACGAGGTTATAGCACGACGAGCG,6.02
3,AGAATGAGGTCACCAAAGATCAGGGAAACGCTTG,5.55
4,ATCGAAAGGTCCACGAGGTGAGTATACACCGTTT,1.22
5,CGTCAAAGGTCAGCAGGTCAGTGAAAGCGACGTG,5.16
6,ACTAGTTGGTCAGCTGAGGTCACACCCAATTCGG,4.19
7,AAAACAGGGTCATCGTAGGCCAGAGTACGCACAG,5.38
8,ACGCGGAGGACAAAGGTCAGAGCTACGCCAGTGA,3.14
9,CCGAGGAGGTTACGAGGGGGCATTCAGTGCGAAT,6.29
10,CGAACTAGGTCATCCAGGTCAGTGAATACATTGA,6.41
11,TACCCTAGGTCATTGGGCCAGTATAGTACGCATC,2.73
12,CCTTACGGGTCACTCCAGGTTATATCATCGGAGT,4.52
13,GCTTACAGGTCAAAGGTTATAGCATGAATAGAAT,5.51
14,CGAACTAGGTCACCCAGGACAGTGAATACATTGA,4.43
15,TATTCAGGGTCAAAGGCCAGAGTACGAATGTCGA,5.12
16,TCTAGTTGGTCACGGAGGGCACACACGACGGGTA,3.62
17,GGAACGAGGTCAAAGTTGATAGCATCTGTCGACG,5.81
18,TGTATGAGGTTAAAGATCAGGGAACGTGGCGTCG,2.15
19,ATATGTAGTTTATCGGGTCATTCAGTTTGCGCAT,5.19
20,AATACAGGGTCATCGTACGCCAGAGTACGCACAG,5.2

row,Sequence,PBM binding z-score
1,CCTTACGGGTCACGTGGTTATAGCACGACGAGCG,3.94
2,CGAACTAGGTCTAAGGACAGTGAAAGGCGACGTA,-0.556
3,CGTACAAGGTCAAAGGTCAGTGAAGAGATGACGG,6.84
4,AATACAGGGTCATCTTAGGCCAGAGTACGCACAG,5.31
5,CGTCCAAGGTCAGCGGGTCAGTGAAAGCGACGTG,4.57
6,TACCCTAGGTCATGGGCCAGTATACCACGCGAAC,2.67
7,CTCGAAAGGTCATGCTCAGGTGAGTATACCAAAC,5.69
8,CCTACTGGGCCAAAGGTGATTGATTCCAATGCTC,0.0696
9,TAGCCTAGGGCATTCAGGGGCCAGTATAGAAAGC,-0.213
10,CCTCGGAGGACAACAGGAGGTCATAGCTGCCAGA,3.57
11,CGAACTAGGTCGTCCAGGACAGTGAATACATTGA,1.65
12,CCTGCTAGGTCAAAGGTCAGCTAAAGCAGCTCGC,5.81
13,CGAACTAGGTCGCCAGGACAGTGAAGAGGTTGGA,-0.0336
14,TGTCAAAGTTCAAAGGTGACGTAAGTATCCACAC,5.65
15,CGTCCAAGGTCATATGAGGTCAGTGAAGACAGAT,7.19
16,ATCGAAAGGTCATGAGGTGAGTATACAGAAAGGC,5.78
17,TTGCCTAGGTCATTGGGCCAGTATAGTACGCATC,2.27
18,AGTCAAACTTCAGGACGAGGTAACGTAAAGCACG,-0.131
19,CGTCAAACTTCAACTAAGGTAACGTAAAGCACGC,0.382
20,AGAATGAGGTCAAGATCAGGGAAACAGAATACAT,4.93
